According to PubChem BioAssay (NCATS):
Results filed as inconclusive are left out. Entries that show only a call come without a potency. Active and inactive are the calls of the source. The call rests on the fitted dose curve; in most records, active means well fitted inhibition curve with a large enough effect; inconclusive means small, poorly fitted or top-dose-only effect; inactive means no such curve, though single readings can be large or run the other way.

test system: Zika virus NS2B-NS3 protease (unlinked complex); experiment: Primary screen GU Rhodamine qHTS for Zika virus inhibitors: Unlinked NS2B-NS3 protease assay (AID 1347159); settings: Recombinant ZIKV NS2B-NS3 protease, Rhodamine110 substrate fluorescence; series mostly up to 107 µM; further: nearly all actives have a fitted effect of over 60% in size
Method in brief: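 Noncovalent NS2B hydrophilic domain–NS3 protease domain complex (25 nM) preincubated 15 min at room temperature with compounds (up to 114 microM) in 10 mM Tris-HCl pH 8.0, 0.01% Tween 20; 1.5 microM Rhodamine110 substrate added, fluorescence change over 15 min fitted to Hill equation.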

Row | Compound | Potency
1 | CCOC(=O)C(CCc1ccccc1)NC1CCCN2CCCC(C(=O)O)N2C1=O (centres undefined) | inactive
2 | CC(=O)O[C@H]1[C@H](O[C@H]2CC[C@]34C[C@]35CC[C@]3(C)[C@@H]([C@@]6(C)CC[C@@H](C(C)(C)O)O6)[C@@H](O)C[C@@]3(C)[C@@H]5C[C@H](O[C@@H]3O[C@H](CO)[C@@H](O)[C@H](O)[C@H]3O)[C@H]4C2(C)C)OC[C@@H](OC(C)=O)[C@@H]1O | inactive
3 | NC(=O)[C@@H]1CC[C@H](c2ccc(OCc3ccccc3F)cc2)N1 | inactive
4 | Cn1cc(CCn2cnc(-c3cnn(C)c3)c2-c2ccc(C#N)cc2)cn1 | inactive
5 | CC1(C)CC2C(O)C3=C(CC(C)(O)C2C1)C(=O)OC3 (centres undefined) | inactive
6 | CCC1OC(=O)C(C)CC(C)C(=O)/C(C)=C/C(C)C(=O)/C=C/C1(C)O (centres undefined) | inactive
7 | CC1(C)CC[C@]2(C(=O)O[C@@H]3O[C@H](CO)[C@@H](O)[C@H](O)[C@H]3O)CC[C@]3(C)C(=CCC4[C@@]5(C)CC[C@H](O[C@@H]6O[C@H](C(=O)O)[C@@H](O[C@@H]7O[C@H](CO)[C@@H](O)[C@H](O)[C@H]7O)[C@H](O)[C@H]6O)C(C)(C)C5CC[C@]43C)C2C1 (some centres undefined) | inactive
8 | O=C(C[C@@H]1C(C(=O)O)=CO[C@@H](O[C@@H]2O[C@H](CO)[C@@H](O)[C@H](O)[C@H]2O)/C1=C\CO)OCCc1ccc(O)cc1 | inactive
9 | C=C[C@]1(C)C[C@@H](OC(=O)CSC2C[C@H]3CC[C@@H](C2)N3C)[C@]2(C)[C@H](C)CC[C@]3(CCC(=O)[C@H]32)[C@@H](C)[C@@H]1O (some centres undefined) | inactive
